{"source": "PubChem BioAssay (NCI)", "note": "This is part of a sample that, as a whole, favours compounds with a hit. Of some 83,000 tested, about 20% had one in any assay.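 In brief: 96-well plates, 48 h treatment, single concentration, percent growth endpoint.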 The source made the active and inactive calls.", "data": [{"test_system": "ACHN renal", "test": "NCI-60 one-dose screen, 48 h (100 = growth as untreated, 0 = no growth, -100 = all killed)", "conditions": "10 µM unless noted", "description": "Growth inhibition of the ACHN human tumor cell line is measured as a screen for anti-cancer activity. Cells are grown in 96 well plates and exposed to the test compound for 48 hours. Compounds are tested at a single concentration, which is 10^-5 M for most compounds. The reported endpoint is percent growth (GI% or GIPRCNT), where numbers from 0 - 100% represent growth inhibition, and numbers from -100% - 0 represent cell death. For example, a value of 40 represents 60% growth inhibition. A value of 0 means no net growth occurred over the course of the experiment. A value of -40 indicates 40% of cells at the beginning of the experiment died by the end of the experiment. A value of -100 means all cells are dead at the end of the experiment.\nNCI-60 Human Tumor Cell Lines Screen was performed using the standard one-dose NCI protocol, which is described in more detail at https://dtp.cancer.gov/discovery_development/nci-60/default.htm.\nCompounds with GIPRCNT values below 10 were considered active. Activity score was based on GIPRCNT using the following formula: […]\nScore is 0 for GIPRCNT values of 100 or above, 50 for GIPRCNT values of 0, and 100 for GIPRCNT values of -100.", "values": [{"compound": "COc1cccc(OC)c1-c1nnn(C)c1C(=S)N1CCN(c2ccc([N+](=O)[O-])cc2Cl)CC1", "growth": "92.2% (inactive)"}, {"compound": "CCCC(=O)NC(c1cccc(N(C)C)c1)c1cc(C)c2cccnc2c1O", "note": "(stereo not given)", "growth": "38.2% (inactive)"}, {"compound": "CCCC(=O)NC(c1ccc2c(c1)OC(F)(F)O2)c1cc(C)c2cccnc2c1O", "note": "(stereo not given)", "growth": "6.71% (active)"}, {"compound": "COc1ccc([C@@H]2c3[nH]c4ccccc4c3CC3C(=O)N(C4CCN(Cc5c(F)cccc5F)CC4)CC(=O)N32)c(OC)c1", "note": "(stereo not given in full)", "growth": "47.6% [5.26 µM] (inactive)"}, {"compound": "COc1cc(-c2nc3ccc(-c4nnc(SCC(=O)Nc5ccc(C(=O)/C=C/c6ccc(Cl)cc6)cc5)o4)cc3[nH]2)cc(OC)c1OC", "growth": "96.8% (inactive)"}, {"compound": "O=c1/c(=C\\c2ccc(-c3ccccc3)o2)sc2nc(-c3ccccc3)nn12", "growth": "102% (inactive)"}, {"compound": "O=C(CN1C(=O)/C(=C/c2ccccc2)SC1=S)N1CCOCC1", "growth": "77.9% (inactive)"}, {"compound": "CC1=C(C)C(=O)C(Nc2ccccc2)=C(Cl)C1=O", "growth": "100% (inactive)"}, {"compound": "OC1CCN(CCCOc2c3ccc(Cl)cc3nc3c2oc2ccccc23)CC1", "growth": "-50.1% (active)"}, {"compound": "Cn1cc(-c2cc(N)n3nc(-c4cn(C)c5ccc(F)cc45)cc3n2)c2cc(F)ccc21", "growth": "-38.6% (active)"}, {"compound": "O=[N+]([O-])c1ccc(O)c2ncccc12", "growth": "23.7% (inactive)"}, {"compound": "Cc1ccc2ccc3ccc(C)nc3c2n1.Cc1ccc2ccc3ccc(C)nc3c2n1.Oc1c(Cl)cc(Cl)c2ccc(CN3CCCCC3)nc12.[Ru]", "growth": "-95.6% (active)"}, {"compound": "Cn1ccnc1C(=O)/C=C/c1ccc(NC(=O)Nc2ccc(F)cc2)cc1", "growth": "49.5% (inactive)"}, {"compound": "Cc1cc(C(NC(=O)CCCCCNc2cccc3c2C(=O)N(C2CCC(=O)NC2=O)C3=O)c2cccnc2)c(O)c2ncccc12", "note": "(stereo not given)", "growth": "35.6% (inactive)"}, {"compound": "N/C(=N\\c1nc2c(Cl)cc(Cl)cc2s1)C(Cl)(Cl)Cl", "growth": "-32% (active)"}, {"compound": "O=C(CSc1nccc(=O)[nH]1)Nc1ccc(-c2nc3ccccc3[nH]2)cc1", "growth": "101% (inactive)"}, {"compound": "CN(C)c1ccc(/C=C2\\Cc3c(F)ccc(Br)c3C2=O)cc1", "growth": "84.8% (inactive)"}, {"compound": "CN(C)c1ccc(/C=c2\\sc3nc4ccccc4n3c2=O)cc1", "growth": "98% (inactive)"}, {"compound": "CC(O)C(NC(=O)C1CCCN1C(=O)CNC(=O)C1CC(=O)NCC(=O)NC(Cc2c[nH]c3ccccc23)C(=O)NC(Cc2ccc(O)cc2)C(=O)NCC(=O)NC(CO)C(=O)NC(CCC(N)=O)C(=O)NC(Cc2c[nH]c3ccccc23)C(=O)N1)C(=O)NCC(=O)NC(CCC(N)=O)C(=O)NC(CCCNC(=N)N)C(=O)NC(CC(=O)O)C(=O)O", "note": "(stereo not given)", "growth": "96.2% (inactive)"}, {"compound": "Fc1ccc(-c2cc3nc(C(Cl)Cl)nc(-c4ccc(Cl)cc4)n3n2)cc1", "growth": "-63.6% (active)"}, {"compound": "CC(=O)Oc1ccccc1C(=O)Nc1ccc(C(=O)/C=C/c2cccs2)cc1", "growth": "112% (inactive)"}, {"compound": "CN(C)CCCOc1c2ccc(Cl)cc2nc2c1oc1ccc(Cl)cc12", "growth": "-85.6% (active)"}, {"compound": "Nc1cc(-c2c[nH]c3ccccc23)nc2cc(-c3c[nH]c4ccccc34)nn12", "growth": "51.6% (inactive)"}, {"compound": "N#Cc1nc(-c2ccccc2)oc1S(=O)(=O)N1CCCCC1", "growth": "-93.4% (active)"}, {"compound": "CSCCC(C(=O)O)N1C(=O)/C(=C/c2ccc(O)c(O)c2)SC1=S", "note": "(stereo not given)", "growth": "99.9% (inactive)"}, {"compound": "NS(=O)(=O)c1cccc(Nc2nc(SCC(=O)c3ccc([N+](=O)[O-])cc3)nc3ccccc23)c1", "growth": "45.8% (inactive)"}, {"compound": "Cc1ccccc1NC(=O)/C=C/c1ccc(OCCOc2ccc3c(C)cc(=O)oc3c2)cc1", "growth": "89.4% (inactive)"}, {"compound": "N#Cc1c(-c2ccc(Cl)cc2)nc2c(-c3ccccc3)c(Nc3ccccc3)nn2c1N", "growth": "11% (inactive)"}, {"compound": "COc1cc(OC)c(S(=O)(=O)NNC(=O)c2ccncc2)cc1C(=O)/C=C/c1ccc(C)cc1", "growth": "98.1% (inactive)"}, {"compound": "N#Cc1ccc(/C=N/NC(=O)c2[nH]c3ccc(Br)cc3c2-c2ccccc2)s1", "growth": "18.2% (inactive)"}, {"compound": "Nc1nc(N)c2c(n1)NC(c1ccc(F)cc1)CC(c1ccc(Nc3nc(NCCO)nc(Nc4ccc(Cl)cc4)n3)cc1)=N2", "note": "(stereo not given)", "growth": "39.5% (inactive)"}, {"compound": "CN(C)CCCNc1c2ccc(Cl)cc2nc2c1oc1ccccc12", "growth": "-36.5% (active)"}, {"compound": "N#Cc1nc(-c2ccccc2)oc1S(=O)(=O)N1CCN(CCc2ccccn2)CC1", "growth": "-95.4% (active)"}, {"compound": "CN(C)S(=O)(=O)c1oc(-c2ccccc2)nc1C#N", "growth": "-83.9% (active)"}, {"compound": "O=C(Oc1ccc2ccc(=O)oc2c1)c1ccc(Cl)cc1", "growth": "106% (inactive)"}, {"compound": "Cc1cc2nc3c4cc(Cl)ccc4n(CC(=O)NCCN(C)C)c3nc2cc1C", "growth": "-47.4% (active)"}, {"compound": "CS(=O)(=O)c1ccc(-n2cc(/C=C/C(=O)c3ccc(NC(=O)CO[N+](=O)[O-])cc3)c(-c3ccc(Cl)cc3)n2)cc1", "growth": "88.5% (inactive)"}, {"compound": "COC(=O)C1CCCN(S(=O)(=O)/N=C2\\NC(=O)NC2=C(Cl)Cl)C1", "note": "(stereo not given)", "growth": "109% (inactive)"}, {"compound": "COc1cc2cc(Oc3ccc(NC(=O)c4cccc(C(F)(F)F)c4)cc3)c(C)nc2cc1OCCN1CCCCC1", "growth": "80.5% (inactive)"}, {"compound": "CCCC(=O)NC(c1ccc(N(CC)CC)cc1)c1cc(C)c2cccnc2c1O", "note": "(stereo not given)", "growth": "10.7% (inactive)"}]}]}
